# CYP2C9 activ: CYP2C9 (human) activation; P11712; recombinant CYP2C9, luciferin-H conversion, luminescence; hits give high values; factor 1 = untreated enzyme, 0 = blocked; activation factor at 5 µM; 1.4% of 96,000 active; AID 1024;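 active = activation factor of 2 or more for CYP2C9 at a 5 µM dose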;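 also: 0 = sulfaphenazole-blocked wells and 1 = vehicle-only wells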
# CYP2C9 inh: human CYP2C9 inhibition; P11712; CYP2C9 Supersomes, luciferin-H conversion, luminescence; inhibition, % at 5 µM; 20% of 96,000 active; AID 777;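 active = blocking of liver enzyme CYP2C9 beyond about 50% at 5 µM, limit read from the data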
# CYP2C19 activ: cytochrome P450 2C19 (human) activation; P33261; recombinant CYP2C19, luciferin-H EGE luminescence; hits give high values; 0 = fully inhibited enzyme, 1 = untreated enzyme; activation factor at 5 µM; 96,000 tested, under 10 active;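 active = activation factor of at least 2 at 5 µM in the primary screen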;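 also: 0 = wells with 2.5 mM tranylcypromine and 1 = vehicle-only wells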
# Cav3 T inh: human Cav3.2 channel inhibition, primary screen; AID 449739; B-score at 10 µM; Cav3.2-expressing cells, Fluo-4 calcium fluorescence FDSS; hits give low values; O95180; 4% of 100,000 active;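 active = single-dose well whose peak fluorescence ratio is a statistical outlier from its plate by either plate-standardised score or position-corrected B-score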
# CYP2C19 inh: human CYP2C19 inhibition | P33261 | CYP2C19 Supersomes, luciferin-H EGE luminescence, 30 min | inhibition, % at 5 µM | 21% of 96,000 active;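 active = CYP2C19 inhibition above a set limit at 5 µM in the primary screen, cut at about 50% in these data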;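 also: plate controls were negative control wells for no effect and 2.5 mM tranylcypromine positive control for full effect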
# * hit, by the source's call; · = no result shown. In the library only some 27% were active in any assay of this set; here they are far more common.
SMILES,CYP2C9 activ,CYP2C9 inh,CYP2C19 activ,Cav3 T inh,CYP2C19 inh
CC1=CC(C)(C)N2C(=O)C3(C(C#N)=C(N)Oc4cc(C)oc(=O)c43)c3cccc1c32 (stereo unspecified),0.8,23,0.5,-0.76,49
CC(=O)Nc1nc(C)nc(C)c1C(C)=O,1,-1,1,·,1
CC(C)NC(=O)c1ccc2c(c1)N(CC(=O)N1CCOCC1)C(=O)C(C)(C)O2,0.8,15,0.9,0.26,8
O=C(COc1ccc(Cl)cc1Cl)N1CCCC1,1.1,-12,0.8,-1.5,15
COc1ccc(OC)c(C(=O)CSc2nc3ncccc3[nH]2)c1,0.1,90*,0.2,0.04,79*
CS(=O)(=O)N(CC(=O)Nc1cccc(F)c1)c1cccc([N+](=O)[O-])c1,0.4,61*,0.7,-0.91,26
O=C(CSCc1ccccc1)Nc1ccc(Cl)cn1,0.3,70*,0.4,-2.4,64*
Cc1onc(-c2ccccc2Cl)c1-c1nc(-c2ccncc2)no1,0.1,88*,0,-0.16,99*
COc1ccc(NC(=O)c2nc[nH]c2C(=O)N2CCC(C)CC2)cc1,·,·,·,-0.84,·
COc1cccc(NC(=O)COC(=O)c2c(-c3ccccc3)noc2C)c1,0.4,60*,0.4,0.0032,60*
COc1ccc(NC(=O)CSc2n[nH]c(N)n2)c([N+](=O)[O-])c1,0.9,13,1,1.4,-1
CCOc1cc(NC(=S)Nc2ccccc2)c(OCC)cc1NC(=O)c1ccccc1,1,4,1.1,-1.1,-6
Cc1ccc(NC(=O)CCc2c(C)nc3ncnn3c2C)nc1,0.8,15,1.1,0.58,-6
CCN1CCCC1CNC(=O)c1ccc(CS(=O)(=O)c2ccccc2C)o1 (stereo unspecified),1.1,-14,1.1,0.88,-12
CC(C)C(NC(=O)COc1ccc2ccccc2c1)C(=O)N/N=C/C=C/c1ccccc1 (stereo unspecified),0.6,40,0.8,-2.2,19
COc1ccccc1NS(=O)(=O)c1cccc(C(=O)N/N=C(\C)c2ccc(-n3ccnc3)cc2)c1,0,99*,0,0.87,100*
CCNC(=S)N/N=C/c1cccs1,1,1,0.9,0.44,13
O=C(C1CC1)N1CCc2cc(Br)cc(S(=O)(=O)NCc3ccc4c(c3)OCO4)c21,0.9,14,0.3,·,67*
COC(=O)[C@@]1(Cc2ccccc2)[C@H]2c3cc(C(=O)N4CCCC4)n(Cc4ccsc4Br)c3C[C@H]2CN1C(=O)c1ccccc1,·,·,·,-0.49,·
CCc1ccccc1NC(=O)CSc1nnc(Cn2nnc3ccccc32)n1C,·,·,·,0.69,·
O=C(COC(=O)c1ccccn1)NC12CC3CC(CC(C3)C1)C2,0.8,22,0.2,0.025,80*
CCOCCCNS(=O)(=O)c1ccc(Br)cc1,1.3,-35,0.1,·,90*
Cc1cc2c(s1)c1cnn(Cc3ccccc3F)c(=O)c1n2C,1,5,0.5,-0.68,51*
CCCCSc1nnc2c(n1)OC(C(=O)c1ccccc1)Nc1ccccc1-2 (stereo unspecified),0.1,87*,0.5,·,49
COc1ccc2c(c1)nc(N)n2Cc1ccccc1,0.9,10,0.1,0.33,85*
SMILES,CYP2C9 activ,CYP2C9 inh,CYP2C19 activ,Cav3 T inh,CYP2C19 inh
Cc1ccccc1C(=O)N1CCC(C(=O)Nc2cccc(F)c2)CC1,0.5,51*,0.7,0.073,32
O=C(Cn1[nH]c(=O)c2ccccc2c1=O)OCC(=O)N(Cc1ccccc1)Cc1ccccc1,0.8,18,0.6,-4.4*,38
COC(=O)c1ccccc1NC(=O)C1CCN(C(=O)c2ccc(OC)cc2)CC1,0.7,30,0.5,0.039,50*
O=C(C1=C[C@H](c2coc3ccccc3c2=O)C[C@H](OCCCCO)O1)N1CCOCC1,·,·,·,-1.5,·
CCOC(=O)c1cnc(SC)nc1Nc1cccc2ccccc12,·,·,·,-1.6,·
CCOc1ccccc1NC(=S)N1CCC(NC(=O)NC23CC4CC(CC(C4)C2)C3)CC1,1,-1,0.8,-2,24
COCCCNC(=O)C12CCC(C)(C(=O)C1)C2(C)C (stereo unspecified),1,-1,1.2,1.1,-18
Cc1cccnc1Nc1nc(-c2ccccn2)cs1,1,4,1,-1.2,-1
Cc1sc2nc(CN3CCN(S(=O)(=O)c4cccc5nonc45)CC3)[nH]c(=O)c2c1C,1,1,1.1,-0.37,-6
CCOC(=O)N1CCC(Nc2c(-c3ccc(C)c(C)c3)c(=O)c2=O)CC1,0.6,39,0.7,0.9,25
O=C(c1sc2ccccc2c1Cl)N(Cc1ccco1)C1CCS(=O)(=O)C1 (stereo unspecified),0.3,70*,0.3,-3.4,71*
Cc1cc(NC(=O)CSc2cn(CCNC(=O)c3ccccc3)c3ccccc23)no1,0.1,94*,0.1,-3.4,90*

# Bioassay records from PubChem BioAssay.
